# Reference: PubChem BioAssay AID504444 (National Center for Advancing Translational Sciences (NCATS), 2011)
# Among all 360,000 compounds or so, about 7,500 (2.1%) were called active. Inconclusive results (about 20%) are left out. The call rests on the fitted dose curve; in most records, active means well fitted inhibition curve with a large enough effect; inconclusive means small, poorly fitted or top-dose-only effect, or effect the other way; inactive means flat fitted curve, though single readings scatter. Shown is part of a subset that was picked to be rich in actives. A call without a number means that no potency is given here.
# Assay: Nrf2 qHTS screen for inhibitors; further: nearly all actives have a fitted effect of over 60% in size
# Settings: A549 ARE-Fluc reporter, luciferase luminescence, 18-24 h; series mostly up to 46 µM
# Method in brief: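 Concentration-response testing used A549 ARE_Fluc cells at 5000 cells/well. Following an 18-24 h compound incubation, viability was read by fluorescence (Ex 405/Em 525) and luciferase output by luminescence.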
# Potency means the concentration at half of the fitted maximal effect.
SMILES,Potency,"activity change, negative = inhibition"
COc1ccc2c(C)c(CCC(=O)NCc3ccc(OC)c(OC)c3)c(=O)oc2c1,inactive,
CCCCN(C(=O)CSCc1ccc(C)cc1)c1c(N)n(Cc2ccccc2)c(=O)[nH]c1=O,inactive,
O=C(c1cc2cc(F)ccc2[nH]1)N1CCN(c2ccc(F)cc2)CC1,inactive,
CC1CC(C)(C)n2c(O)c(N=NC(N)=S)c3cccc1c32 (stereo not given),14.6 µM (active),
CCC(=O)N1CCc2cc(Br)cc(S(=O)(=O)CCC(=O)NCCc3ccc(OC)c(OC)c3)c21,,5.45% [at 9.27 µM] (inactive)
Cc1ccc(CN(C(=O)c2ccccc2[N+](=O)[O-])c2ccccn2)cc1,inactive,
Cc1ccc(NC(=O)COc2ccc(/C=N\NC(=O)c3cccnc3)cc2)cc1C,inactive,
COc1cccc(NC(=O)CSc2cc(=O)n(C)c3ccc(Cl)cc23)c1,inactive,
O=C(Nc1ccc(S(=O)(=O)Nc2nccs2)cc1)c1cccc(S(=O)(=O)N2CCOCC2)c1,inactive,
COc1ccc(NC(=O)Cn2c(=O)n(CCC(C)C)c(=O)c3cccnc32)cc1Cl,inactive,
O=c1n(Cc2cccc(C(F)(F)F)c2)c2ccccc2c2nc(-c3ccccc3)nn12,inactive,
Cn1nc(-c2ccccc2)c(CO)c1Sc1ccccc1,25.9 µM (active),
NC(=O)C1CCN(C(=O)c2cc(S(=O)(=O)N3CCN(c4ccccc4)CC3)ccc2Cl)CC1,inactive,
COc1ccc2cc(CNc3ccc(OC)c(OC)c3)c(=O)n(CC(=O)Nc3ccccc3F)c2c1,inactive,
COc1ccc(C(=O)CSc2nnnn2C)c(OC)c1,inactive,
COc1ccc2sc(-c3ccc(N(C)C)cc3)c(-c3ccc4cc[nH]c4c3)c2c1,inactive,
COc1ccc(C/C(C)=N/NC(=O)c2ccncc2)cc1,inactive,
CC(C)c1ccc(C2CC(=O)N3CN(C4CCCCC4)CSC3=C2C#N)cc1 (stereo not given),inactive,
COC(=O)c1cc2nc(-c3ccccc3)cc(C(F)(F)F)n2n1,inactive,
Cc1ccccc1C(=O)NCCN=C1NS(=O)(=O)c2ccccc21,inactive,
CC(=O)OCC1(O)CC23CCC4c5ccoc5CCC4(C)C2CCC1C3 (stereo not given),inactive,
CC(C)(C)OC(=O)NNc1c2ccccc2nc2ccccc12,23.1 µM (active),
COc1ccc(CCNC(=O)COc2cc(C)cc3oc(=O)c(C)c(C)c23)cc1OC,inactive,
O=C(C[C@@H]1C/C=C\CCC(=O)OC[C@@H]2CCCN2C1=O)NCCO,inactive,
COc1ccc(S(=O)(=O)N2CCc3ccccc32)cc1C(=O)Nc1cc(S(C)(=O)=O)ccc1Cl,inactive,
CC[C@]1(C(=O)OC)[C@H]2C(=O)N(Cc3ccccc3)C(=O)[C@H]2[C@H]2CN=C(SCc3ccc(Cl)cc3)N21,inactive,
CSCCC(NC(=O)c1ccccc1)C(=O)N1CCN(Cc2ccc(Cl)cc2)CC1 (stereo not given),inactive,

SMILES,Potency,"activity change, negative = inhibition"
CNC(=O)c1sc(Nc2ccc(OCc3ccccc3)cc2)nc1C,20.6 µM (active),
Cc1ccc(Nc2c(-c3ccc(Cl)cc3)nc3sccn23)c(C)c1,inactive,
O=C(CN1CCCSc2ccccc21)N1CCN(S(=O)(=O)c2ccccc2)CC1,inactive,
O=C(CSc1nnc(-c2ccccc2F)o1)Nc1cccc(C(F)(F)F)c1,inactive,
COc1ccc(C(CNC(=O)c2cccc(NS(=O)(=O)c3ccc(C)c(F)c3)c2)N2CCCC2)cc1 (stereo not given),inactive,
COc1ccc(CCNc2nc(-c3ccc(Cl)cc3)cc(C(F)(F)F)n2)cc1OC,,-14.7% [at 9.27 µM] (inactive)
Cc1ccc(N2C(=O)N3[C@@H]4c5ccccc5OC[C@@H]4[C@@H](c4ccccc4)[C@@]3(C)C2=O)cc1,inactive,
CCCc1cc(=O)[nH]c(SCC(=O)Nc2ccc(C(=O)Nc3ccccc3OC)cc2)n1,inactive,
O=C1c2ccccc2C2=Nc3ccccc3SC(c3ccccc3F)C12 (stereo not given),23.1 µM (active),
CC(=O)Nc1ccc(NC(=O)C2CCCN(S(=O)(=O)c3ccc4c(c3)CCCC(=O)N4)C2)cc1 (stereo not given),inactive,
COc1cc(OC)c(OC)cc1/C=N/Nc1ncnc2c1[nH]c1ccc(C)cc12,inactive,
COc1cccc(/C=C/C(=O)OCC(=O)N2CCN(c3ccccc3)CC2)c1,inactive,
CC(=O)Nc1cccc(/C(C)=N/NC(=O)c2c(-c3ccccc3Cl)noc2C)c1,9.2 µM (active),
CN(C)c1ccc(C(=O)NCC(=O)OC(C(=O)Nc2cc(C(F)(F)F)ccc2Cl)c2ccccc2)cc1 (stereo not given),inactive,
CN1CCN(C2(CNC(=O)COc3ccc(C(C)(C)C)cc3)CCCCC2)CC1,inactive,
O=C(NCCNc1ccccc1[N+](=O)[O-])c1ccccc1F,inactive,
Cn1nnnc1SCCCNCc1cccc(OCc2ccc(Cl)cc2)c1,inactive,
CC1CC2=C(CC1/C=N/NC(N)=S)C(C)(C)CCC2 (stereo not given),23.1 µM (active),
COc1ccc(Cl)cc1NC(=O)Cn1c(=O)c2ccccc2n2nncc12,inactive,
Oc1ccc(/C=C/c2c(F)cccc2F)c2cccnc12,inactive,
O=C(Nc1ccccc1C(=O)Nc1ccncc1)c1ccc([N+](=O)[O-])cc1,inactive,
CCCc1nc2sc3c(c2c(=O)n1NC(=O)CCCl)CCCC3,11.6 µM (active),
COc1ccc(Cn2c(=O)sc3ccccc32)cc1OC,25.9 µM (active),
COc1ccc(CNC(=O)c2cc3c(s2)-c2ccccc2OC3)cc1,inactive,
COc1cc(/C=C/C(=O)OCC(=O)N2CCOCC2)ccc1OCC#N,inactive,
O=C(O)c1ccccc1/C=N/Nc1ccc(S(=O)(=O)Nc2ccc(Cl)cc2)cc1[N+](=O)[O-],inactive,
COc1ccc(NS(=O)(=O)c2ccc(Oc3c(C#N)cccc3C#N)cc2)cc1,13 µM (active),

SMILES,Potency,"activity change, negative = inhibition"
COc1cccc2c(C)c(C(=O)O)[nH]c12,20.6 µM (active),
CCN1CCN(c2cc(C)c3cc(NC(=O)c4cc(Cl)ccc4OC)ccc3n2)CC1,,12% [at 9.27 µM] (inactive)
COc1ccc(NC(=O)CN(C)CC(=O)Nc2cccc(C(F)(F)F)c2)cc1,inactive,
Cc1cc(C)cc(NC(=O)CSc2oc(-c3ccccc3)nc2S(=O)(=O)c2ccc(Cl)cc2)c1,,4.62% [at 9.27 µM] (inactive)
O=C(Nc1ccc(C(=O)N2CCOCC2)cc1)Nc1cccc(C(F)(F)F)c1,inactive,
O=C(Cn1c(=O)n(Cc2cccs2)c(=O)c2cccnc21)Nc1ccc(F)cc1,inactive,
COc1ccccc1S(=O)(=O)NCc1ccc(C(=O)N(C)Cc2ccc(F)cc2)cc1,23.1 µM (active),
CN(C)S(=O)(=O)c1ccc(C(=O)NCC(C)(C)N2CCOCC2)cc1,inactive,
Oc1ccc(-n2nnnc2SCc2c(F)cccc2Cl)cc1,inactive,
Cc1ccc(S(=O)(=O)N2CCC(C(=O)N3CCCCCCC3)CC2)cc1,inactive,
Cc1ccccc1NC(=O)Cn1c(=O)n(CCc2ccccc2)c(=O)c2ccccc21,inactive,
CC(=O)N1c2ccc(S(=O)(=O)N3CCCC(C(=O)NCc4ccc(Cl)cc4)C3)cc2CC1C (stereo not given),8.2 µM (active),
Cc1ccc(C)c(N2CCN(C(=O)CN3C(=O)COc4ccc(S(=O)(=O)N5CCCCCC5)cc43)CC2)c1,inactive,
CCN(CC)c1cc(NC2CCCCC2)c2c3c(onc13)-c1ccccc1C2=O,inactive,
CCOC(=O)c1ccc(NC(=O)C2CC(=O)N(c3ccc4c(c3)OCCO4)C2)cc1 (stereo not given),inactive,
COc1ccc(Cl)cc1NC(=O)c1sc2nc3c(cc2c1N)CN(C)CC3,inactive,
CC(=O)OCC(=O)C1(O)CCC2C3CC(C)C4=CC(=O)CCC4(C)C3C(O)CC21C (stereo not given),0.082 µM (active),
CCN(CC)CCNC(=O)Cn1ncc2c3ccccc3n(Cc3ccccc3C)c2c1=O,inactive,
COC(=O)c1c(NC(=O)CCCC(=O)O)sc2c1CCCCC2,5.17 µM (active),
COc1ccc2ncc3c(-c4ccc(C)c(C)c4)nn(CC(=O)NC4CCCC4)c3c2c1,inactive,
COc1ccc(CNC(=O)COC(=O)c2ccc(C)c(S(=O)(=O)N3CCOCC3)c2)cc1OC,inactive,
O=C(Nn1c(-c2ccccc2)nc2ccccc2c1=O)c1ccc([N+](=O)[O-])cc1,inactive,
Cc1ccc(S(=O)(=O)N2CCN(C(=O)COC(=O)/C=C/c3cccc(Cl)c3)CC2)c(C)c1,inactive,
CC(NS(=O)(=O)c1ccc(Cl)cc1)C(=O)Nc1ccc2c(c1)OCCO2 (stereo not given),inactive,
CC1=Nc2cc(C(=O)N3CCC(C)CC3)ccc2Sc2ccc(Cl)cc21,16.4 µM (active),
CNC(=S)N1CCN(c2ccccn2)CC1,inactive,
